Measured values as given in PMC9911399, “Two distinct binding modes provide the RNA-binding protein RbFox with extraordinary sequence specificity”.
Positions count from the first letter of the chain named. Over roughly 16,000 sequences, “ka relative to ugcaugu” has its median near 0.0091; the highest 2% begin near 0.032. The sample holds the highest values, similar sequences and a random draw of the others, so the mix is not that of the screen.

T1: RBFOX1 RRM (Homo sapiens, UniProt Q9NWB1 109-208)
T1 sequence: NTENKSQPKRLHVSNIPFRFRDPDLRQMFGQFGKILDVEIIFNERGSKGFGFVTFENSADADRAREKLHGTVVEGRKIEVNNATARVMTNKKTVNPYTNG

B1: GGUGGAA (DNA:RNA)
RNA: GGGAGACCGGAAUUCAGAUUGUCCGGUGGAAUUAAAUCCCGUCGUAGCCACCA
DNA 1: CAATCTGAATTCCGGTCTCCC
DNA 2: TGGTGGCTACGACGGGATT
B2: UGGCGAC (DNA:RNA)
RNA: B1 RNA with G25U, U27G, G28C, A31C
DNA 1: CAATCTGAATTCCGGTCTCCC
DNA 2: TGGTGGCTACGACGGGATT
B3: CCGGGGC (DNA:RNA)
RNA: B1 RNA with G25C, G26C, U27G, A30G, A31C
DNA 1: CAATCTGAATTCCGGTCTCCC
DNA 2: TGGTGGCTACGACGGGATT
B4: ACUCUUG (DNA:RNA)
RNA: B1 RNA with G25A, G26C, G28C, G29U, A30U, A31G
DNA 1: CAATCTGAATTCCGGTCTCCC
DNA 2: TGGTGGCTACGACGGGATT
B5: GAGUGCG (DNA:RNA)
RNA: B1 RNA with G26A, U27G, G28U, A30C, A31G
DNA 1: CAATCTGAATTCCGGTCTCCC
DNA 2: TGGTGGCTACGACGGGATT
B6: UGCCUUA (DNA:RNA)
RNA: B1 RNA with G25U, U27C, G28C, G29U, A30U
DNA 1: CAATCTGAATTCCGGTCTCCC
DNA 2: TGGTGGCTACGACGGGATT
B7: UUUUCUC (DNA:RNA)
RNA: B1 RNA with G25U, G26U, G28U, G29C, A30U, A31C
DNA 1: CAATCTGAATTCCGGTCTCCC
DNA 2: TGGTGGCTACGACGGGATT
B8: UUGUCUC (DNA:RNA)
RNA: GGGAGACCGGAAUUCAGAUUGUCCUUGUCUCUUAAAUCCCGUCGUAGCCACCA
DNA 1: CAATCTGAATTCCGGTCTCCC
DNA 2: TGGTGGCTACGACGGGATT
B9: UUCAGGC (DNA:RNA)
RNA: B8 RNA with G27C, U28A, C29G, U30G
DNA 1: CAATCTGAATTCCGGTCTCCC
DNA 2: TGGTGGCTACGACGGGATT
B10: CAGCAUC (DNA:RNA)
RNA: B8 RNA with U25C, U26A, U28C, C29A
DNA 1: CAATCTGAATTCCGGTCTCCC
DNA 2: TGGTGGCTACGACGGGATT
B11: AUGCUGC (DNA:RNA)
RNA: B8 RNA with U25A, U28C, C29U, U30G
DNA 1: CAATCTGAATTCCGGTCTCCC
DNA 2: TGGTGGCTACGACGGGATT
B12: ACCAUGC (DNA:RNA)
RNA: B8 RNA with U25A, U26C, G27C, U28A, C29U, U30G
DNA 1: CAATCTGAATTCCGGTCTCCC
DNA 2: TGGTGGCTACGACGGGATT
B13: AUGCUUG (DNA:RNA)
RNA: B8 RNA with U25A, U28C, C29U, C31G
DNA 1: CAATCTGAATTCCGGTCTCCC
DNA 2: TGGTGGCTACGACGGGATT
B14: CAGCAUA (DNA:RNA)
RNA: B8 RNA with U25C, U26A, U28C, C29A, C31A
DNA 1: CAATCTGAATTCCGGTCTCCC
DNA 2: TGGTGGCTACGACGGGATT
B15: AGCAUGG (DNA:RNA)
RNA: B1 RNA with G25A, U27C, G28A, G29U, A30G, A31G
DNA 1: CAATCTGAATTCCGGTCTCCC
DNA 2: TGGTGGCTACGACGGGATT
B16: AGCAUUG (DNA:RNA)
RNA: B1 RNA with G25A, U27C, G28A, G29U, A30U, A31G
DNA 1: CAATCTGAATTCCGGTCTCCC
DNA 2: TGGTGGCTACGACGGGATT
B17: CAGCAUG (DNA:RNA)
RNA: B8 RNA with U25C, U26A, U28C, C29A, C31G
DNA 1: CAATCTGAATTCCGGTCTCCC
DNA 2: TGGTGGCTACGACGGGATT
B18: AGCAUGU (DNA:RNA)
RNA: B1 RNA with G25A, U27C, G28A, G29U, A30G, A31U
DNA 1: CAATCTGAATTCCGGTCTCCC
DNA 2: TGGTGGCTACGACGGGATT
B19: ACCAUGG (DNA:RNA)
RNA: GGGAGACCGGAAUUCAGAUUGUCCACCAUGGUUAAAUCCCGUCGUAGCCACCA
DNA 1: CAATCTGAATTCCGGTCTCCC
DNA 2: TGGTGGCTACGACGGGATT
B20: AGCCAUG (DNA:RNA)
RNA: B19 RNA with C26G, A28C, U29A, G30U
DNA 1: CAATCTGAATTCCGGTCTCCC
DNA 2: TGGTGGCTACGACGGGATT
B21: ACCAUGU (DNA:RNA)
RNA: B19 RNA with G31U
DNA 1: CAATCTGAATTCCGGTCTCCC
DNA 2: TGGTGGCTACGACGGGATT

These binders were tested against T1, RBFOX1 RRM (assay: EMSA; HiTS-Eq, 1 nM pool, 10 min; buffer printed only for the single-RNA assays: 10 mM Tris pH 7.5, 150 mM NaCl, 3.4 mM EDTA, 0.001% NP-40, 30 C). Details: tags: His6 N-terminal (pET28a); label: 5' 32P.
How it was run: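 These values rest on relative association constants, computed from read-count changes of each RNA species versus the control reaction and normalised to the cognate motif. Reads came from free RNA recovered by 8% native PAGE after purified RbFox RRM (wild type or mutant) at increasing concentrations was equilibrated for 10 min in 50 µL with 1 nM of a 5′-radiolabelled pool with 7 randomized nucleotides and DNA-annealed flanks.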

Row | Binder | binding signal
1 | B1 | 0.00994 KA relative to UGCAUGU
2 | B2 | 0.00695 KA relative to UGCAUGU
3 | B3 | 0.0147 KA relative to UGCAUGU
4 | B4 | 0.0078 KA relative to UGCAUGU
5 | B5 | 0.0156 KA relative to UGCAUGU
6 | B6 | 0.00671 KA relative to UGCAUGU
7 | B7 | 0.0162 KA relative to UGCAUGU
8 | B8 | 0.0203 KA relative to UGCAUGU
9 | B9 | 0.0127 KA relative to UGCAUGU
10 | B10 | 0.0124 KA relative to UGCAUGU
11 | B11 | 0.00746 KA relative to UGCAUGU
12 | B12 | 0.00513 KA relative to UGCAUGU
13 | B13 | 0.0339 KA relative to UGCAUGU
14 | B14 | 0.00331 KA relative to UGCAUGU
15 | B15 | 0.347 KA relative to UGCAUGU
16 | B16 | 0.0104 KA relative to UGCAUGU
17 | B17 | 0.665 KA relative to UGCAUGU
18 | B18 | 0.738 KA relative to UGCAUGU
19 | B19 | 0.00726 KA relative to UGCAUGU
20 | B20 | 0.0102 KA relative to UGCAUGU
21 | B21 | 0.00472 KA relative to UGCAUGU
